Screens deposited in PubChem by National Center for Advancing Translational Sciences (NCATS).
HCV inhibitor = HCV inhibition; Huh7.5.1 HCVcc-Cre infection, luciferase reporter, 44 h; Potency, µM (series often up to 41.8 µM), without a hit: at the highest dose activity change, negative = inhibition, actives largely listed as inhibitors; hit rate 3.4% among 340,000; AID 651820
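Whole-lifecycle infectious HCVcc-Cre system; cells 1,000/well, compound then virus (~0.5 moi) added 4 h after plating, 44 h culture. Luciferase read 15 sec following 15 min substrate incubation, room temp.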
Pf growth 96h = P. falciparum growth inhibition at 96 hours; P. falciparum luciferase reporter growth, 96 h; Potency, µM (doses to about 28.7 µM), without a hit: at the top dose activity change, negative = inhibition, hits mostly inhibitors; hit rate 6.9% among 320,000; AID 504834
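Infected RBCs, 2% Hct / 0.05% parasitemia final; luciferase-reporter P. falciparum; cpd 96 h, 37 C, 5% CO2; luciferase detection reagent; luminescence.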
AMA1 RON2 block = disrupts binding of P. falciparum AMA1 to RON2 | AlphaScreen AMA1-biotinylated RON2 peptide binding | hit rate 0.2% among 360,000 | Potency, µM (series often up to 58.2 µM), for inactives: at the top dose activity change, negative = inhibition, hits mostly inhibitors;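 further: 0% = vehicle wells and -100% = peptide control; nearly all actives have a fitted effect of over 45% in size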
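AMA1 (3D7) with his tag at 25 nM final met compounds first, then biotinylated RON2 peptide at 25 nM; detection used donor plus acceptor beads, 10 µg/mL apiece, read by AlphaScreen after 30 min at room temperature.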
Pf growth 48h = inhibits P. falciparum growth in the first generation, 48 h; P. falciparum luciferase growth in erythrocytes, 48 h; Potency, µM (titrated, usually from 28.7 µM), for the others: at the top dose activity change, negative = inhibition, most hits filed as inhibitors; hit rate 5.9% among 310,000; AID 504832
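Read-out is firefly luciferase luminescence from an integrated reporter in P. falciparum, so falling signal marks reduced parasite growth. Infected erythrocytes were at 2% hematocrit and 0.1% parasitemia (final) in Albumax-supplemented RPMI 1640.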
* hit, by the source's call; [ ] = another dose, or the depositor's remark. Only some compounds are listed: those with a hit (about 11% of all), similar ones and a draw of the others. The call rests on the fitted dose curve; in most records, active means well fitted curve in the direction sought with a large enough effect; inconclusive means small, poorly fitted or top-dose-only effect, or another doubt; inactive means no such curve, though single readings can be large; an effect the other way counts as inactive or inconclusive. Unless noted, on the % scale 0 is the no-effect control and ±100 the full control effect; potency means the concentration at half of the fitted maximal effect.

Screening O=[N+]([O-])c1ccccc1OCCCn1cnc2ccccc21 returned HCV inhibitor -11%, Pf growth 96h 2.3µM*, AMA1 RON2 block 4% and Pf growth 48h 32%.
For CC(C)C[C@@H](CN1CCC[C@H]1CN1C(=O)C(=O)NC[C@@H]1Cc1ccccc1)N1C[C@H](Cc2ccc(O)cc2)N(CC2CCCCC2)C(=O)C1=O the results were AMA1 RON2 block 5%.
For COc1cccc(Oc2ccc(C(F)(F)F)cc2NC(=O)CCc2nc3ccccc3c(=O)[nH]2)c1 the results were HCV inhibitor inconclusive, Pf growth 96h 1.7µM*, AMA1 RON2 block -1% and Pf growth 48h 5.9µM*.
`CCOC(=O)N=S(N)(=O)c1ccccc1` (stereo unspecified) gave HCV inhibitor 10%, Pf growth 96h 10µM*, AMA1 RON2 block 0% and Pf growth 48h 3%.
Cc1cc(NC(=O)Nc2ccccc2[N+](=O)[O-])n(C)n1 was read as HCV inhibitor 11%, Pf growth 96h 57%, AMA1 RON2 block 7% and Pf growth 48h -7%.
C[N+]1(CC(O)COCC2COc3ccccc3O2)CCOCC1 (stereo unspecified) was read as HCV inhibitor 26%, Pf growth 96h -10%, AMA1 RON2 block 8% and Pf growth 48h -26%.
Screening O=C(c1cccc(F)c1)N1CCN(S(=O)(=O)c2ccccc2)CC1 returned HCV inhibitor 14% and AMA1 RON2 block 1%.
For COc1ccc(Cl)cc1C(=O)NNC(=O)c1csc(N2CCOCC2)n1 the results were HCV inhibitor 17%, Pf growth 96h 0%, AMA1 RON2 block 111% and Pf growth 48h -2%.
`COc1ccc(/C=N/NC(=O)c2cc(OC)c(OC)c(OC)c2)cc1CN1CCc2cc(OC)c(OC)cc2C1C` (stereo unspecified) gave HCV inhibitor 2µM*, Pf growth 96h inconclusive, AMA1 RON2 block -12% and Pf growth 48h inconclusive.
N/C(=N\OC(=O)CSc1ccccc1)c1ccncc1 was read as HCV inhibitor 0%, Pf growth 96h inconclusive, AMA1 RON2 block 1% and Pf growth 48h 80%.
Screening COc1cccc(NCc2ccc([N+](=O)[O-])s2)c1 returned HCV inhibitor 0%, Pf growth 96h 0.33µM*, AMA1 RON2 block -12% and Pf growth 48h -27%.
`CCOc1cc(N2CCOCC2)c(OCC)cc1NC(=O)c1ccc(S(=O)(=O)N2CC(C)OC(C)C2)cc1` (stereo unspecified) gave HCV inhibitor -12% and AMA1 RON2 block -2%.
`CC(C(=O)Nc1ccc2c(c1)OCO2)n1cnc2c1c(=O)n(C)c(=O)n2C` (stereo unspecified) gave HCV inhibitor 5%, Pf growth 96h 1%, AMA1 RON2 block -8% and Pf growth 48h 5%.
For COC(=O)Cn1c(C(=O)N2CCCC2)cc2c1C[C@H]1CN(C(=O)c3ccccc3)[C@@](Cc3ccc(F)cc3)(C(=O)OC)[C@@H]21 the results were HCV inhibitor 2%[8.37 µM], Pf growth 96h 8.3µM*, AMA1 RON2 block -3% and Pf growth 48h 5.2µM*.
`COCCCn1c(=O)c2ccccc2n(CC(=O)N2CCCc3ccccc32)c1=O` gave HCV inhibitor 7%, Pf growth 96h -1%, AMA1 RON2 block 12% and Pf growth 48h inconclusive.
Screening O=c1[nH]c(SCc2ccc(F)cc2Cl)nc2ccccc12 returned HCV inhibitor -24%, Pf growth 96h 34%, AMA1 RON2 block -23% and Pf growth 48h 2%.
Screening O=c1ccc2ccc(Oc3ccc([N+](=O)[O-])cc3Cl)cc2o1 returned HCV inhibitor 11µM*, Pf growth 96h 16%, AMA1 RON2 block 0% and Pf growth 48h 31%.
COc1cc(NC(=O)c2cc(C(C)C)on2)cc(OC)c1OC was read as HCV inhibitor -26%, Pf growth 96h inconclusive and AMA1 RON2 block 20%.
FC(F)(F)c1ccc2c(c1)ncn2C1CCN(Cc2nnnn2C2CCCCC2)CC1 was read as HCV inhibitor inconclusive, Pf growth 96h -1%, AMA1 RON2 block -7% and Pf growth 48h 4.1µM*.
`CC(=O)c1c(C)n(-c2cccc(Cl)c2)c2ccc(O)cc12` gave HCV inhibitor -23%, Pf growth 96h 2.6µM*, AMA1 RON2 block -6% and Pf growth 48h -16%.
COC(=O)[C@@H](c1ccccc1)N(C)S(=O)(=O)c1cccc(S(=O)(=O)N(C)[C@@H](C(=O)OC)c2ccccc2)c1 was read as HCV inhibitor inconclusive, Pf growth 96h inconclusive, AMA1 RON2 block 10% and Pf growth 48h 13µM*.
For O=C(Nc1cc(C(F)(F)F)ccc1N1CCOCC1)C1CCCO1 (stereo unspecified) the results were HCV inhibitor 11% and AMA1 RON2 block -1%.
`CCN(CC)CCSc1nnc2c3ccccc3n(CCc3ccccc3)c2n1` gave HCV inhibitor 10µM*, Pf growth 96h inconclusive, AMA1 RON2 block -9% and Pf growth 48h inconclusive.
OC(CNCc1ccc(-c2ccccc2)cc1)c1ccccc1 (stereo unspecified) was read as HCV inhibitor -27%, Pf growth 96h 0%, AMA1 RON2 block -3% and Pf growth 48h inconclusive.
CN1C(=O)C(C)(C)c2cc(S(=O)(=O)N3CCC(C(=O)NCc4ccc(F)cc4)CC3)ccc21 was read as HCV inhibitor -9%, Pf growth 96h 13µM*, AMA1 RON2 block 0% and Pf growth 48h inconclusive.
COc1ccc2c(c1)c1nnc(SCC(=O)NC3CC3)nc1n2C was read as HCV inhibitor 16%, Pf growth 96h -8%, AMA1 RON2 block 11% and Pf growth 48h -18%.
COc1ccccc1N1CCN(CCCCNC(=O)c2ccc3ccccc3c2)CC1 was read as HCV inhibitor inconclusive, Pf growth 96h 4.1µM*, AMA1 RON2 block -13% and Pf growth 48h inconclusive.
`CN(C)S(=O)(=O)c1cc(C(=O)NCc2ccccc2)c(Cl)cc1Cl` gave HCV inhibitor 13µM*, Pf growth 96h 47%[1.15 µM], AMA1 RON2 block 0% and Pf growth 48h -4%.
For OC12CCCCC1C(c1ccc3c(c1)OCO3)N(Cc1cccc(F)c1)CC2 (stereo unspecified) the results were HCV inhibitor -8%, Pf growth 96h -14%, AMA1 RON2 block -8% and Pf growth 48h -80%.
Screening OC(c1ccc(F)c(F)c1)c1nc(-c2ccc3ccccc3c2)cs1 (stereo unspecified) returned AMA1 RON2 block 5%.
COC(=O)[C@@]1(Cc2ccc(OC)cc2)[C@H]2c3cc(C(=O)N4CCCC4)n(Cc4ccc(C)c(F)c4F)c3C[C@H]2CN1C(=O)c1ccccc1 was read as AMA1 RON2 block -16%.
For COc1ccccc1OCC(=O)NCCSCc1cccc(Cl)c1 the results were HCV inhibitor -28%, Pf growth 96h 12µM*, AMA1 RON2 block -27% and Pf growth 48h 11%.
For C=C1C(=O)C23CCC4C(C)(C(=O)OC)CCCC4(C)C2CCC1(O)C3 (stereo unspecified) the results were HCV inhibitor 3.2µM* and AMA1 RON2 block -7%.
For CC(C)[C@@]1(c2ccc(Cl)cc2)ON(c2ccccc2C(F)(F)F)C1=O the results were HCV inhibitor -12%, Pf growth 96h 2.3µM* and Pf growth 48h 2.1µM*.
Screening O=C1NCCNC1c1ccccc1 (stereo unspecified) returned HCV inhibitor 0% and AMA1 RON2 block 7%.
